In PubChem BioAssay AID504582 (Broad Institute, 2011) one finds growth rescue data, which are given here for 93 compounds.

The whole screen tested about 340,000 compounds, of which about 2,300 (0.68%) were called active. For the sample, actives were picked, then their nearest neighbours and some compounds at random. A number with no mark means an inactive call. Cut-off read from the data, not from the text of the source: active = growth rescue above about 28% (passing the limit was not always enough); inconclusive = no clear call, values can overlap the other calls.

A short description of the test: rescue of yeast from PfHsp40 toxicity, primary screen, S. cerevisiae, ATP luminescence (AID 504582).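 Note: yeast W303a lacking pdr1 and pdr3 grown in galactose medium; growth measured after three days at 30 °C.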 The following applies: S. cerevisiae expressing PfHsp40, growth rescue, at 12.5 µM, stronger effect = higher value.
Turning to `CCCc1nc2sc3c(c2c(=O)n1NC(=O)CCCl)CCCC3`, the growth rescue is -0.355%.

As for `O=S(=O)(c1ccc(OCC(O)CN2CCN(c3ccccc3Cl)CC2)cc1)N1CCOCC1` (stereo not drawn), the growth rescue was 2.31%. Next, `Cc1ccc2c(c1)C(c1ccccc1)N(C(=O)c1ccc(S(=O)(=O)N3CCOCC3)cc1)CC(=O)N2` (stereo not drawn): 72.7% (active); `CSc1ccc(/C=N/NC(=O)c2cccc(Cl)c2)cc1`: 40.3% (active). As for `COc1ccc(CCNc2nc(C)cc(C)n2)cc1OC`, the growth rescue is 0.933%. For the compound `O=C(Nc1cccc([N+](=O)[O-])c1)Nn1cnnc1`, the growth rescue is 0.084%. As to `O=C1Nc2cc(Cl)c(Cl)cc2N(O)N1c1cc(Cl)cc(Cl)c1`, the growth rescue was 7.24%. For `O=C(c1cn(-c2ccccc2)nc1-c1cccnc1)N1CCN(S(=O)(=O)c2ccccc2F)CC1`, the growth rescue is -0.533%. Then `O=C(COC(=O)CCOc1ccccc1)Nc1cc(S(=O)(=O)N2CCCCC2)ccc1Cl`, with 1.68%.

Turning to `O=C(CN(c1ccc2c(c1)OCCO2)S(=O)(=O)c1ccccc1)Nc1ccc2c(c1)OCO2`, the growth rescue was 0.974%. As for `O=C1C(C=NCC2CCCO2)=C(O)c2ccccc21` (stereo not drawn), the growth rescue was 0.444%. Next, `COc1cc(C(=O)OCC(=O)NC23CC4CC(CC(C4)C2)C3)cc(OC)c1OC`: 0.746%; `O=C(NC(=S)Nc1cccc(-c2ccc(CO)o2)c1)c1cccs1`: 5.49%.

As for `Oc1ccc(Br)cc1/C=N/Nc1ccccn1`, the growth rescue is 246% (active). Regarding `Cc1ccc2c(c1)N(CC(=O)NCCCN1CCCCC1)C(=O)c1cccnc1O2`, the growth rescue was -0.596%. Then `CCOC(=O)c1csc(CCNC(=O)c2oc3c(Cl)cc(C)cc3c2C)n1`, with -0.607%; and `Oc1ccccc1C1=NN(c2ccccc2)C(c2ccccc2)C1` (stereo not drawn), with 134% (active); and `O=C(CCc1ccccc1)NNC(=O)COc1ccc(Cl)cc1`, with -0.417%. Next, `NS(=O)(=O)c1ccc(CCNC(=O)c2ccc(Cl)c(S(=O)(=O)N3CCCCCC3)c2)cc1`: 0.571%; `Cc1ccc(-n2c(C)nnc2SCC(=O)NC2CC2)cc1`: 0.655%; `Cc1ccc(C(=O)N2CC(=O)Nc3ccc(F)cc3C2c2ccc(F)cc2)cc1` (stereo not drawn): 1.27%.

For the compound `CCCCn1c(SCC(=O)N2CCOCC2)nc2c1c(=O)n(C)c(=O)n2C`, the growth rescue was -0.611%. With `C/C(Cn1nnc2ccccc21)=N\OC(=O)c1cc(F)c(F)cc1Cl`, the growth rescue was 0.415%.

For the compound `C#CCNc1nc(C(C)C)nc2c1nnn2Cc1ccccc1F`, the growth rescue was -0.851%. Consider `COc1ccccc1C(=O)NCC(=O)OCC(=O)Nc1nnc(-c2ccccc2)o1`, for which the growth rescue is -1.88%. For the compound `O=C(OCC(=O)c1c[nH]c2ccccc12)c1cccc(O)c1`, the growth rescue was -0.5%.

As for `O=C(NCCC1=CCCCC1)c1ccc(Cl)c([N+](=O)[O-])c1`, the growth rescue is 34.2% (active). Then `Cc1cccc(-c2oc3ccc(-c4ccc5c(c4)OCO5)cc3c2C#Cc2cncn2C)c1`, with 0.141%. As for `CC(=O)N1N=C(c2ccncc2)OC1(Cc1ccccc1)Cc1ccccc1`, the growth rescue was -0.493%. As to `CN(C(=O)c1ccc(NC(=O)Cc2cccc(NC(=O)C3CCN(C(=O)c4ccccc4)CC3)c2)cc1)C1CC1`, the growth rescue is -0.0305%.

Turning to `CC(C)Cn1c(SCC(=O)Nc2ccc(Cl)cc2F)nc(O)cc1=O`, the growth rescue was 1.12%.

With `COc1ccc(-n2cnc3cc(C(=O)NC4CCCC4)ccc32)cc1`, the growth rescue is 3.16%. Take `CCCS(=O)(=O)N1CCN=C1SCc1cccc(F)c1`: the growth rescue is 0.879%. Then `CC(C)(C)c1ccc(OC2=CS(=O)(=O)c3ccccc32)cc1`, with 6.99%; and `O=S(=O)(Cc1ccccc1)c1nc2ccccc2n1Cc1ccccn1`, with -1.91%; and `O=C(Nc1ccc2ccccc2c1)/C(=C/c1cccc(Br)c1)NC(=O)c1ccco1`, with 1.72%. For `CC(Oc1ccc2ccccc2c1)C(=O)NNC(=S)NC(=O)c1ccco1` (stereo not drawn), the growth rescue was 58.8% (active). Consider `COc1cccc(NC(=S)N(Cc2ccc(C)cc2)Cc2ccccn2)c1`, for which the growth rescue is 1.55%. Regarding `COC(=O)Cc1ccc(NC(=S)NCc2ccco2)cc1`, the growth rescue is -0.043%. For `S=c1[nH]nc(-c2ccco2)n1/N=C/c1ccc(Br)s1`, the growth rescue is 152% (active). Next, `COc1ccc2[nH]c(C(=O)N3CCN(C)CC3)c(C)c2c1`: -0.899%; `COc1cc(C(=O)NCc2ccncc2)cc(Br)c1OCc1ccccc1`: 1.27%. Regarding `CCNC(=O)N1CCCC(C(=O)c2ccc(-c3ccccc3)cc2)C1` (stereo not drawn), the growth rescue was 173% (active). `O=C1CN(C(=O)c2cc(F)cc(F)c2)c2ccccc2N1`: the growth rescue was -0.198%.

On to `COc1ccc(C(=O)NC(=S)NNC(=O)c2c(-c3ccccc3)noc2C)cc1`, for which the growth rescue is 42.1% (active).

`COCCNc1nc(-n2nc(C)cc2C)nc2sc3c(c12)CCCC3`: the growth rescue is 111% (active). Next, `Cn1cccc1C(C#N)c1ccccc1C#N` (stereo not drawn): -0.257%; `COc1ccc(C(=O)Nc2cc(C)c(NC(=O)c3ccccc3OC)cn2)cc1`: 1.75%; `COc1cc(C=NNC(=O)c2cccnc2)ccc1OC(=O)c1ccccc1F`: 1.77%.

On to `CCC(=O)Nc1sc(C(=O)Nc2ccccc2)c(C)c1C(=O)OC`, for which the growth rescue was 4.36%.

`Nc1[nH]c(=S)nc2nc(-c3ccccc3)c(-c3ccccc3)nc12`: the growth rescue is 38.7% (active). Next, `C#CCOCCOCCOCCNc1nc(N2CCN(C(=O)[C@H](CCCN=C(N)N)n3cc(C(N)[C@@H](C)CC)nn3)CC2)nc(N2CCN(C(=O)[C@H](CO)n3cc([C@@H](N)C(C)C)nn3)CC2)n1` (stereo partly drawn): -0.354%. In the case of `Cc1nc(Cl)c(C#N)c2c1CCCC2`, the growth rescue was 0.263%.

`CC1=CC(C)(C)N(C(=O)CSc2nccn2C)c2cc(C)ccc21`: the growth rescue was -0.0285%. Then `O=S(=O)(c1ccc(Br)cc1)n1ccc2ccccc21`, with 17.1%; and `COc1cc(C#Cc2ccc3cc(CCCO)oc(=O)c3c2)cc(OC)c1`, with 45.9% (active); and `COc1ccc2c(c1)CCc1c(C(=O)N3CCCC3)noc1-2`, with 0.772%. Next, `O=C(COc1ccccc1F)Nc1nc(-c2ccccn2)cs1`: 398% (active); `CCN([C@H](CO)C(C)C)S(=O)(=O)c1ccccc1Br`: -0.487%. In the case of `CCC(C(=O)OC)n1cnc2scc(-c3ccc(C)cc3)c2c1=O` (stereo not drawn), the growth rescue is 49.2% (active). With `O=c1c2ccccc2ccc2ccc(P(=O)(O)O)cc12`, the growth rescue is -0.021%. In the case of `O=C(N/N=C/c1ccc(Cl)c(Cl)c1)c1ccc2nc[nH]c2c1`, the growth rescue was 0.517%. For `N#Cc1c(C(F)(F)F)cc(-c2cccs2)nc1N1CCCCC1`, the growth rescue is -0.0675%. Next, `FC(F)(F)c1ccnc(Oc2ccc(C3=NCCS3)cc2)c1`: 4.54%; `O=C(N/N=C\c1ccc(Br)cc1)c1ccc(Cn2cccn2)o1`: 0.111%. Next, `CCCNC(=O)CSc1nc(Cc2ccccc2)nc2ccccc12`: 1.34%. Next, `COC(=O)[C@@H]1C[C@@]2(O)[C@@H](O)[C@@H](O)[C@@H](O)C[C@H]2N1Cc1ccc(C)s1`: -0.441%; `CCCCC/C=C/C1=CC(=O)C[C@H](c2ccc(Cl)cc2)C1`: -0.132%; `COc1ccc2[nH]c3c(c2c1)CCN[C@H]3C`: -1.47%.

`O=S(=O)(c1cccc(Cn2nnc(-c3ccc(F)cc3)n2)c1)N1CCOCC1`: the growth rescue is 1.33%. With `CSc1ccc(CNCCN2CCOCC2)cc1`, the growth rescue was -0.373%. Next, `Cc1ccc(C)c(C(=O)N2CCC(n3nccc3NC(=O)C3CC3)CC2)c1`: -0.915%; `O=C(COc1ccccc1[N+](=O)[O-])N/N=C/c1ccc[nH]1`: -1%; `CSCCC(NC(=O)COc1ccccc1)C(=O)OCCOc1ccc(Br)cc1` (stereo not drawn): -0.924%. With `O=C1C2(Cl)C3(Cl)C4(Cl)C(Cl)(Cl)C5(Cl)C3(Cl)C1(Cl)C5(Cl)C24Cl` (stereo not drawn), the growth rescue is 78.8% (active). On to `Cc1ccc2[nH]c(=O)c(CN(CCCN(C)C)C(=O)Nc3cccc(Cl)c3)cc2c1`, for which the growth rescue was -0.771%. As to `COC(=O)CN1C(=O)[C@H]2[C@@H](C3CC3)N3C(=O)CN(Cc4ccc(-c5ccccc5)cc4)C(=O)[C@@]3(Cc3ccccc3)[C@H]2C1=O`, the growth rescue was -1.17%. Then `Cc1ccccc1OCC(=O)Nc1ccc(N2CCN(C(=O)C(C)C)CC2)c(Cl)c1`, with 48.8% (active); and `Cc1c(C(=O)N(C)CCc2cnn(C)c2)oc2c(F)cccc12`, with 6.8%. Then `COc1ccc(N2CCN(C(=O)CCNC(=O)c3ccc(Br)cc3)CC2)cc1`, with 156% (active). In the case of `O=C(NNC(=O)c1cc(S(=O)(=O)N2CCCCC2)ccc1Cl)c1ccccc1O`, the growth rescue is 91.7% (active). Next, `CCOC(=O)C(C)Oc1cccc2c(=O)n(CC(=O)NCCc3ccc(OC)c(OC)c3)ccc12` (stereo not drawn): 0.594%; `COc1ccc(C(=O)C2CCCN(C(=O)c3cc4nc(C)cc(C)n4n3)C2)cc1F` (stereo not drawn): -1.21%. As to `COc1cc(C)c(C)cc1S(=O)(=O)N1CCCc2ccccc21`, the growth rescue was -0.881%.

For `Brc1ccc(-c2n(-c3ccccn3)c3ccccc3[n+]2-c2ccccn2)cc1`, the growth rescue is 0.665%.

Consider `COc1ccc(C2N=C(N)N=C(N)N2c2ccccc2)cc1OC` (stereo not drawn), for which the growth rescue was 0.038%.

For `c1ccc(-c2nccc(-c3ccc(-n4cnc5ccccc54)cc3)n2)nc1`, the growth rescue is 3.45%. Then `Cc1ccc(C(=O)OC2CCCN(C)C2)cc1` (stereo not drawn), with -1.37%; and `CCN(CC)C(=O)C1CCC(C)(C(=O)O)C1(C)C` (stereo not drawn), with 1.46%; and `Cc1ccc(C)c2[nH]c(=O)c(CN(Cc3cccnc3)C(=S)NCc3ccco3)cc12`, with 0.529%. Next, `CCC1CCCCN1CCNC(=O)c1[nH]c(C)c(C(C)=O)c1C` (stereo not drawn): -0.34%; `O=c1[nH]c2cccnc2n(CCNc2ncc(C(F)(F)F)cc2Cl)c1=O`: -1.76%.

With `Cn1c(CCC(=O)OCC(=O)NCc2ccccc2Cl)nc(=O)c2ccccc21`, the growth rescue is 1.08%.
